Screen size: about 69,000 compounds; about 8,600 (12%) showed an effect of 50% or more. Shown is part of a subset that was picked to be rich in strong results.

The values that follow come from ChEMBL document CHEMBL4513216, “Probing the Open Global Health Chemical Diversity Library for Multistage-Active Starting Points for Next-Generation Antimalarials” (ACS Infect Dis, 2020).

For this test, the system named is Plasmodium berghei. The experiment in a line: Screen against P. berghei liver stage (PbLuc), transformed with Luciferase, at 10uM. It counts as functional, HepG2. The settings on record: tested at 10 uM.
Regarding `CSCC(C)(O)CNS(=O)(=O)c1ccc(Br)cc1` (configuration not stated), the INHIBITION stood at -23.5%.

For the compound `Cc1cccc2c1cnn2CCCNC(=O)C1CC1`, the INHIBITION is reported as 66.5%.

For `CCCN(C)c1ncc2c(n1)N(C)CCN(CC1CC1)C2=O`, the INHIBITION was found to be 5.56%.

Take `Cc1nc(CN(C)C2CCN(Cc3c(C)noc3C)C2)no1` (configuration not stated): the INHIBITION amounted to 21.5%.

Consider `Cc1ccc2c(c1)C(NC(=O)N(C)C)CC21CCN(CC2CC2)CC1` (configuration not stated), for which the INHIBITION was found to be 22.4%.

As to `CCNc1cc2c(nn1)CCN(C(=O)c1ccsc1)C2`, the INHIBITION is 37.8%.

Regarding `CCC(=O)N1CCCc2c(cnn2C)C1`, the INHIBITION was determined as -5.452%.

Regarding `CC(C)(C)N1CC(C(=O)NCc2cn3cccnc3n2)CC1=O` (configuration not stated), the INHIBITION is 53.9%.

For the compound `COc1cccc2c1OCC(NCc1cnn(-c3ccccc3F)c1)C2` (configuration not stated), the INHIBITION is 53.8%.

Take `O=C1N(CCCc2ccccc2)CCCC1(O)CNCC1CCCCC1` (configuration not stated): the INHIBITION came out at 39.5%.

Take `COc1ccc(N2CCN(C(=O)Cn3nc(C)c(Cl)c3C)CC2)cc1`: the INHIBITION was 7.44%.

For the compound `Cc1noc([C@@H]2C[C@@H]3CCN(CC4CC4)C[C@H]3O2)n1`, the INHIBITION was -6.39%.

On to `COCCCN1CCc2cncnc2C1`, for which the INHIBITION is given as 40.3%.

Consider `CC(Sc1nnnn1C1CCOCC1)C(F)(F)F` (configuration not stated), for which the INHIBITION is reported as 52.8%.

For `O=C1COC2(CCN(c3ccccn3)CC2)CN1Cc1ccccn1`, the INHIBITION is recorded as 16.6%.

Turning to `Cc1cc(S(=O)(=O)NCC(C)(O)CN(C)C)c(F)cc1F` (configuration not stated), the INHIBITION is listed as 36.5%.

As for `COCCC(=O)N1C[C@@H](O)[C@H](N2CCN(c3ccccc3)CC2)C1`, the INHIBITION is on record as 16.5%.

For `CCN(CC)C(CNCc1ccc(O)cc1)c1ccco1` (configuration not stated), the INHIBITION is 77.8%.

Turning to `CC(C)CCn1[nH]c(CNc2ccccc2)nc1=O`, the INHIBITION is listed as -7.9%.

As for `CC(C)Cn1ncc(C(=O)NS(=O)(=O)c2ccccc2)c1C1CC1`, the INHIBITION came to 79.7%.

`CN(Cc1ccco1)Cc1ccccc1CNC(=O)c1ccncc1`: the INHIBITION is on record as -4.86%.

For the compound `CCNC(=O)[C@@H]1C[C@H](N)CN1c1cc(CC)nc(N(C)C)n1`, the INHIBITION is -69.6%.

Regarding `CC(C)(C)NC(=O)COc1ccc(Oc2ccccn2)cc1`, the INHIBITION came out at 23.7%.

On to `Cn1cc(CN2Cc3c(cnn3C)C(COCC3CC3)C2)cn1` (configuration not stated), for which the INHIBITION is given as 47.9%.

As for `CC(=O)N1CCC2(C1)C(=O)N(CC1CC1)c1ccccc12` (configuration not stated), the INHIBITION is given as -19.6%.

For the compound `Cc1noc(C)c1-c1cc(CCC2CN(C(=O)CN)CCO2)ncn1` (configuration not stated), the INHIBITION is -7.005%.

With `Cc1cn([C@@H]2CC3(CCNCC3)OC[C@@]2(C)O)c(=O)[nH]c1=O`, the INHIBITION came out at 37.1%.

Turning to `CC(NC(=O)NCc1ccccc1)(C(=O)O)c1ccco1` (configuration not stated), the INHIBITION was 58%.

Regarding `Cc1n[nH]c(C)c1CCCN(C)c1cc(N(C)C)ncn1`, the INHIBITION is 8.51%.

With `Cc1nccc(C(=O)N2CCCC2c2noc(C(C)C)n2)n1` (configuration not stated), the INHIBITION worked out at 22.6%.

`O=C(O)CCC(=O)Nc1nn(Cc2ccc(F)cc2)cc1Cl`: the INHIBITION is listed as 46.6%.

Take `CC(C)Nc1nc(N2CCCC2)nc2c1CN(C(C)C)CC2`: the INHIBITION stood at 61.8%.

Turning to `CCN(c1ccc(C(=O)NCCCN2CCCCC2)cc1)S(=O)(=O)CC`, the INHIBITION is 21.7%.

On to `CN1CCc2c(C#N)c(NCCCN3CCOCC3)n3cnnc3c2C1`, for which the INHIBITION is 3.95%.

In the case of `COc1ccc(CN2CCC(c3nccnc3-n3ccnc3)CC2)cc1`, the INHIBITION is 35.2%.

Consider `COCCn1cnc2ccc(NC(=O)c3ccccn3)cc2c1=O`, for which the INHIBITION is reported as 19.4%.

Consider `COc1cc(CN[C@@H]2COC[C@H]2Cc2cc(C)no2)cc(OC)c1`, for which the INHIBITION is reported as 40%.

For the compound `CCS(=O)(=O)N1CCCC2(CCCN2Cc2cccc(Cl)c2)C1` (configuration not stated), the INHIBITION was found to be -14.3%.

On to `Cc1cccc(CN2C[C@@H]3OCCN(C)[C@@H]3C2)n1`, for which the INHIBITION is on record as -22.7%.

On to `Cc1nnc(C(C)N(C)Cc2c(C)nn(-c3ccccc3)c2C)o1` (configuration not stated), for which the INHIBITION is -10.8%.

With `Cc1csc(CN2CCC[C@]3(C[C@@H](Oc4ccccn4)CO3)C2)n1`, the INHIBITION is 64.4%.

Regarding `COCC(=O)N1CCC(c2ccc(OC)cc2)C1` (configuration not stated), the INHIBITION stood at 23.6%.

In the case of `COc1ccc(C(=O)Nc2c(C)nc3cccc(C)n3c2=O)cc1`, the INHIBITION was 31.7%.

As for `CC(C)C1CN(C(=O)c2cc(=O)[nH]c(=O)[nH]2)CCCN1CC1CC1` (configuration not stated), the INHIBITION worked out at 74.8%.

For `CCCOC(=O)NCCC1CN(c2cnn(C)c(=O)c2)CCO1` (configuration not stated), the INHIBITION stood at 45.3%.

`CCS(=O)(=O)N1CCOC2(CCCN(Cc3ccccn3)C2)C1` (configuration not stated): the INHIBITION worked out at -28.1%.

For the compound `CC(O)CNCc1ccccc1C(F)(F)F` (configuration not stated), the INHIBITION was 37.7%.

Turning to `O=C1NCCN1C1CCN(c2ccnc(-c3ccccc3)n2)CC1`, the INHIBITION was 73.1%.

As for `O=C(NCc1ccc(Cl)cc1)C1CCCN(c2ccc3nncn3n2)C1` (configuration not stated), the INHIBITION is 15.7%.

As to `O=C(Cc1ccsc1)N1CCn2cc(CN3CCCC3)nc2C1`, the INHIBITION is on record as -63.2%.

Turning to `Cc1cccc(C(=O)N2CCn3cc(CN4CCCCC4)nc3C2)n1`, the INHIBITION is given as 49.7%.

Turning to `Cc1cccc(CN2Cc3ncn(C)c3C(COCC(=O)N(C)C)C2)n1` (configuration not stated), the INHIBITION turned out to be -10.3%.

Regarding `CN1CCCC1CCNC(=O)Nc1ccccc1` (configuration not stated), the INHIBITION is on record as 27.3%.

On to `CC1c2ncc(Cn3cncn3)n2CCN1C(=O)c1ccccn1` (configuration not stated), for which the INHIBITION is 60.9%.

`Cc1noc(CN(Cc2cccc(C#N)c2)Cc2ccco2)n1`: the INHIBITION is listed as -9.82%.

On to `COc1ccccc1CN1C[C@@H](F)[C@@H](OCc2nc3ccccc3[nH]2)C1`, for which the INHIBITION came out at 45.2%.

On to `CCCc1noc(C2CCN(C(=O)C3CCCO3)CC2)n1` (configuration not stated), for which the INHIBITION is listed as 13.9%.

For `O=C(CCN1CCCO1)N1CCCC(CO)(CCCc2ccccc2)C1` (configuration not stated), the INHIBITION is given as -4.56%.

Consider `Cc1nn(C)c(=O)c2nn(-c3ccc(Cl)cc3)c(C)c12`, for which the INHIBITION was 28.5%.

Take `CCN1CCN(C)C2(CCN(Cc3ccsc3)CC2)C1=O`: the INHIBITION is given as 17.4%.

Take `Cc1cccc(C)c1NC(=O)CNC(C)Cc1ccsc1` (configuration not stated): the INHIBITION was 34.6%.

Take `O=C(c1ccco1)N1CC[C@H]2C[C@@H](c3nccs3)O[C@@H]2C1`: the INHIBITION came to -7.59%.

Regarding `CC(NC(=O)CCn1cccn1)c1cn(-c2ccccc2)nn1` (configuration not stated), the INHIBITION was found to be -15.5%.

On to `CN1[C@H](CN2CCCC2)C[C@@H]2CN(C(=O)Cc3cccs3)CC[C@@H]21`, for which the INHIBITION is listed as 49.1%.

For the compound `Cn1ncc2c(N3CCN(C(=O)c4ccsc4)CC3)ncnc21`, the INHIBITION is given as 21.6%.

For the compound `CC(C)N(C)Cc1ncn2c1CN(C(=O)C1CCCO1)CCC2` (configuration not stated), the INHIBITION turned out to be 4.08%.

Turning to `CNC(=O)COc1ccc(CNCc2cc(F)ccc2F)cc1`, the INHIBITION is given as -4.12%.
